Shown are actives, neighbours in structure and some others; about 3.2% of the full set was active somewhere.
esBAF inh: inhibitors of esBAF chromatin remodeling in mouse ES cells | Bmi1-luciferase knock-in reporter, 24 h; 100% = twice the neutral-well signal | reporter increase, % at 12.5 µM | 350,000 tested, 2% active | AID 602393; in the data active = activation above about 40%;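 also: a rise in the Bmi1 reporter signal indicates esBAF inhibition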
SMARCA2 act: SMARCA2 function activation, primary screen; 370,000 tested, 1% active; MG213 cells, MMTV-luciferase reporter, dexamethasone, overnight; activation, % at 9.1 µM; in the data active = activation above about 7.8%
CDK5 inh: CDK5/p35 (human) kinase inhibition; Q00535+Q15078; Recombinant CDK5/p35, ADP-Glo luminescence, 60 min; inhibition, % at 10 µM; 330,000 tested, 0.01% active; AID 488839;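 active = highest replicate inhibition of at least 50% and at least 75% of replicates reaching 50%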
Target sequence (Q00535 whole entry, looked up): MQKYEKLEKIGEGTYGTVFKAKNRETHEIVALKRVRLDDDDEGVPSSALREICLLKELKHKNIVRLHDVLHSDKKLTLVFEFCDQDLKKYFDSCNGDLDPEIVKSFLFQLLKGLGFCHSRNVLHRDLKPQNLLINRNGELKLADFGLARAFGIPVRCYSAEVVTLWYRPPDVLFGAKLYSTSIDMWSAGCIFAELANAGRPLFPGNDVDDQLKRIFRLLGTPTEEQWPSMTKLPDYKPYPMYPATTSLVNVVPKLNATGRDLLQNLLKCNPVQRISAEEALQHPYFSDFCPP
Target sequence (Q15078 whole entry, looked up): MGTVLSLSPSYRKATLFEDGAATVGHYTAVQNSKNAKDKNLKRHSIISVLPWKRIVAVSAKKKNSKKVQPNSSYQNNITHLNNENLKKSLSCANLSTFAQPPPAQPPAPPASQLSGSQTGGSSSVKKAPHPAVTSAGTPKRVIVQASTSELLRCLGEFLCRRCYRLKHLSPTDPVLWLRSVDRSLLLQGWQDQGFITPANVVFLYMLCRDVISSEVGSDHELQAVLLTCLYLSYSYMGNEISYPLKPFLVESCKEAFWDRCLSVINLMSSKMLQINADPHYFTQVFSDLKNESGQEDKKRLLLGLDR
DYRK1A inh: Dyrk1A (rat) kinase inhibition; 310,000 tested, 0.43% active; ADP-Glo luminescence, NFATc1 peptide; inhibition, % at 12.5 µM; in the data active = inhibition above about 50%
Rtt109 Vps75: blocks Candida albicans Rtt109/Vps75 acetyltransferase activity | Q5AAJ8 | purified Rtt109/Vps75, ThioGlo CoA-SH fluorescence, 4 h | inhibition, % at 34.9 µM | 330,000 tested, 0.16% active;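 active = inhibition of at least 50% in every replicate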
dFosB act: enhances mouse delta FosB homodimer DNA binding; purified delta FosB, TAMRA-CDK5 oligo fluorescence polarization; percent of positive-control signal above neutral wells; P13346; 340,000 tested, 0.99% active; activation, % at 25 µM;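 active = mean activation above about 17%, with every replicate also reaching it, limit read from the data, passing the limit was not always enough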
A number is an active result; – = inactive; ? = inconclusive; · = not tested or not shown; + = active, no number; ! = not active in a repeat.

SMILES	esBAF inh	SMARCA2 act	CDK5 inh	DYRK1A inh	Rtt109 Vps75	dFosB act
COc1ccc(S(=O)(=O)N(C)C[C@@H]2Oc3c(NC(=O)Nc4ccc5c(c4)OCO5)cccc3C(=O)N([C@H](C)CO)C[C@H]2C)cc1	–	·	·	·	·	·
CCOC(=O)c1c(C)[nH]c(N=Nc2ccccc2Cl)c1C	64.3	–	–	–	–	–
COc1cc2c(cc1OC)-c1cc(Nc3ccc(N(C)C)cc3)nc(=O)n1CC2	·	7.8	–	–	–	–
O=C(C[C@@H]1CC[C@@H]2[C@H](COC[C@@H](O)CN2C(=O)Cc2ccccc2)O1)NC1CCC1	–	·	·	·	·	·
CCCNC(=O)[C@@H]1[C@@H](CO)[C@@H]2Cn3c(ccc(-c4ccc(F)cc4)c3=O)[C@@H]2N1CCC	–	·	·	·	·	·
C[C@@H]1CN([C@H](C)CO)C(=O)c2cc(-c3ccccc3F)cnc2O[C@H]1CN(C)C(=O)NC1CCCC1	–	·	·	·	·	·
CCOc1ccc(NC(=O)c2nnn(CC(=O)Nc3ccccc3OC)c2N)cc1	43.8	–	–	–	–	–
C[C@@H]1CN([C@H](C)CO)C(=O)c2cccc(NC(=O)C3CCOCC3)c2O[C@@H]1CN(C)S(=O)(=O)c1cccs1	–	·	·	·	·	·
O=C(C[C@H]1CC[C@@H]2[C@H](COC[C@@H](O)CN2C(=O)Nc2ccc(F)cc2)O1)NC1CCC1	–	·	·	·	·	·
O=C(CSCC(=O)N1CCOCC1)Nc1nc(-c2ccc3c(c2)OCO3)cs1	54	–	–	–	–	–
O=C1[C@@H]2Cc3c([nH]c4ccccc34)C(c3cccc(Br)c3)N2C(=O)CN1C1CCN(Cc2ccccc2)CC1 (some centres undefined)	–	–	–	–	–	66
CSc1ccccc1NC(=O)Nc1ccc(Cl)cc1	49.6	–	–	–	–	–
CC(C)(C)NC(=S)NNC(=O)c1ccc2ncccc2c1	56.6	–	–	–	–	–
O=C(Nc1ccc2c(c1)OC1(CCCC1)O2)C1CC1	42	–	–	–	–	–
COc1ccc(C(=O)Nc2ccc3ccccc3c2)cc1OC	86	–	–	–	–	–
COc1ccc(NC(=O)CNC(=O)Cn2cnc3sc4c(c3c2=O)CCCC4)cc1OC	–	–	·	·	–	–
COc1ccc(OC)c(NC(=O)COc2ccc(Br)cc2)c1	–	–	–	–	–	–
COc1ccc(/C=N/Nc2ccc([N+](=O)[O-])cc2)cc1O	81	–	–	–	–	–
CSc1n[nH]c(-c2ccc(C(F)(F)F)cc2)n1	41	–	–	–	–	–
O=[N+]([O-])c1ccc(Sc2cccc3cccnc23)cc1	46.3	–	–	–	–	–
O=C(COC(=O)c1ccccc1)NCC1CCCO1 (centres undefined)	49	–	–	–	–	–
CO[C@@H]1CN(C)C(=O)c2cc(NC(=O)C3CC3)ccc2OC[C@H](C)N(C(C)=O)C[C@@H]1C	–	·	·	·	·	·
Nc1ccc(C2(c3ccc(N)cc3)C(=O)Nc3ccccc32)cc1	–	–	–	–	–	–
C[C@@H](NC(=O)C[C@@H]1C[C@H]2c3cc(NC(=O)c4cccnc4)ccc3O[C@H]2[C@H](CO)O1)c1ccccc1	–	·	·	·	·	·
C[C@H](CO)N1C[C@H](C)[C@H](CN(C)Cc2ccncc2)OCCCC[C@H](C)Oc2ccc(NC(=O)Nc3ccc4c(c3)OCO4)cc2C1=O	73	·	·	·	·	·
SMILES	esBAF inh	SMARCA2 act	CDK5 inh	DYRK1A inh	Rtt109 Vps75	dFosB act
OC(COc1ccc(F)cc1Cl)CN1CCC(Cc2ccccc2)CC1 (centres undefined)	–	–	–	51	–	–
Cc1noc(C)c1NC(=O)Nc1ccc2c(c1)CC(=O)N([C@H](C)CO)C[C@H](C)[C@@H](CN(C)Cc1ccc3c(c1)OCO3)O2	–	·	·	·	·	·
Cc1ccc2nc(-c3ccc(Cl)cc3)c(Cc3cccc(F)c3)n2c1	·	–	·	·	·	·
COc1ccc(S(=O)(=O)Nc2ccc(-c3ccc4nnc(C)n4n3)cc2)c(OC)c1	–	–	–	–	–	22
Cc1cccc(-n2ncc3c(NCc4cccnc4)ncnc32)c1	88	–	–	–	–	–
CCOC(=O)C1CCCN(C(=O)c2cc3cc4ccc(OC)cc4nc3o2)C1 (centres undefined)	–	·	–	–	–	–
CCOc1ccc(Nc2cc(C)c3ccccc3n2)cc1	46	–	–	–	–	–
C[C@@H]1CCCCO[C@H](CN(C)S(=O)(=O)c2cn(C)cn2)[C@@H](C)CN([C@@H](C)CO)C(=O)c2cc(NC(=O)Nc3ccc4c(c3)OCO4)ccc2O1	–	·	·	·	·	·
Cc1ccc(S(=O)(=O)Nc2cccc3c2O[C@@H](CN(C)C(=O)Nc2ccc4c(c2)OCO4)[C@H](C)CN([C@@H](C)CO)C3=O)cc1	60!	–	–	–	–	–
COC(=O)C[C@@H]1C[C@@H]2c3cc(NC(=O)c4cccnc4)ccc3O[C@@H]2[C@H](CO)O1	–	·	·	·	·	·
Cc1ccc(NC(=O)NC(=O)CN2CCN(c3ccc(O)cc3)CC2)c(C)c1	–	–	–	–	–	–
Cc1nn(-c2ccc(N3CCCCC3)nn2)c(C)c1CCC(=O)Nc1cc(F)ccc1F	63	–	–	–	–	–
C[C@H](CO)N1C[C@H](C)[C@H](CN(C)Cc2ccc(C(F)(F)F)cc2)Oc2ccc(NC(=O)Nc3ccc4c(c3)OCO4)cc2C1=O	–	·	·	·	·	·
Cc1ccc(-c2csc(NC(=O)N3CCOCC3)n2)cc1	83	–	–	–	–	–
Cc1ccc(-c2cnc3c(c2)C(=O)N([C@@H](C)CO)C[C@@H](C)[C@H](CN(C)C(=O)CN(C)C)O3)cc1	–	·	·	·	·	·
CN(C)S(=O)(=O)n1cc(/C=C(\NC(=O)c2ccccc2)C(=O)N2CCCC2)c2ccccc21	–	–	–	–	73.7	–
C[C@@H]1CN([C@H](C)CO)S(=O)(=O)c2ccc(C3=CCCCC3)cc2O[C@H]1CN(C)C(=O)C1CCOCC1	–	·	·	·	·	·
CC(C)NC(=O)Nc1ccc2c(c1)CC(=O)N([C@@H](C)CO)C[C@@H](C)[C@H](CN(C)Cc1ccc(C(=O)Nc3ccccc3N)cc1)O2	–	·	·	·	·	·
c1ccc(OCc2nc(-c3ccncc3)no2)cc1	?	–	–	·	–	–
O=c1[nH]c2ccccc2c2nc(-c3cccc(S(=O)(=O)N4CCCC4)c3)nn12	·	–	–	–	–	52.8
O=C(NCCc1nc(-c2ccc(F)cc2)no1)c1ccc(F)cc1	–	–	–	–	–	–
Cc1cc(C)nc(NC(=O)c2ccc(Br)cc2)n1	–	–	–	–	–	–
CC(C)(C)Nc1nc(-c2ccc3c(c2)CCN3C(=O)C2CC2)cs1	95	–	–	–	–	–
O=C(NC1CCC(O)CC1)c1ccc2c(c1)S(=O)(=O)N=C1CCCCCN12 (centres undefined)	46.4	–	–	–	–	–
C[C@@H]1CN([C@@H](C)CO)S(=O)(=O)c2ccc(C#CC3CC3)cc2O[C@@H]1CN(C)C(=O)c1ccccn1	–	·	·	·	·	·
SMILES	esBAF inh	SMARCA2 act	CDK5 inh	DYRK1A inh	Rtt109 Vps75	dFosB act
COc1ccc(-c2cn(CC[C@H]3CC[C@@H](NS(=O)(=O)c4ccccc4C)[C@@H](CO)O3)nn2)cc1	–	·	·	·	·	·
CN(C)CCNC(=O)c1ccccc1-c1ccccc1	·	–	–	–	–	–
CCCNC(=O)C[C@H]1C[C@@H]2c3cc(NS(=O)(=O)c4cccc(OC)c4)ccc3O[C@@H]2[C@H](CO)O1	–	·	·	·	·	·
CCC(=O)N1C[C@@H](C)[C@@H](OC)CN(C)C(=O)c2cc(NC(=O)C3CCCCC3)ccc2OC[C@@H]1C	–	·	·	·	·	·
CCOc1ccc(CNc2nc3ccccc3n2C)cc1	–	–	–	–	–	–
Cc1ccc(Cc2c(-c3ccccc3)nc3cc(C)ccn23)cc1	42	–	·	·	·	·
Oc1sc(C=Nc2ccccc2)c2ccccc12	77	–	–	–	?	–
